Test results as given in the supplement of paper PMC4894684.
Structures can show the parent of a compound that is named as a salt. ± gives the standard deviation of the averaged measurements.

Test system: Toxoplasma gondii RH (in HFF)
Test: parasite growth relative to the screen mean (all compounds = 100%); higher = less inhibition of parasite growth
Details: 5 µM; 72 h; oxygen 21 %
Outline: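 Values give growth relative to the screen mean. The screen mean (all compounds) is set at 100%, and two screens were averaged. Compounds at 5 µM final were placed on confluent human foreskin fibroblasts, which were infected within 2 h with RH β-Gal–GFP Toxoplasma (MOI 1:5) and kept 72 h at 21% O2 before a CPRG β-Gal readout against in-plate standard curves.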

Row | SMILES | parasite growth
1 | N[C@@H](CC(=O)Nc1ccc(Oc2cc(F)c(F)cc2Br)cc1)C(=O)O | 149.3 ± 0.68%
2 | CC(C)(C)c1ccc(S(=O)(=O)/C=C/C#N)cc1 | 127 ± 30%
3 | CC1(C)C(=O)NC2=C1C(=O)C(=O)c1ccccc12 | < 0%
4 | COc1ccc(Br)cc1S(=O)(=O)NC(=O)/C=C/c1ccccc1Cc1ccc2ccccc2c1 | 125 ± 12%
5 | CCc1cc(C(C)=O)c(O)cc1OCCCCCC(C)(C)c1nn[nH]n1 | 111 ± 4.1%
6 | CCn1ccnc1CC1COc2ccccc2O1 (stereo not given) [Imiloxan hydrochloride] | 120 ± 7%
7 | Cn1cc(C(=O)OCC2CCN(CCNS(C)(=O)=O)CC2)c2ccccc21 | 123 ± 3.8%
8 | O=C(CCCN1CCC(O)(c2ccc(Cl)cc2)CC1)c1ccc(F)cc1 [Haloperidol hydrochloride] | 134 ± 39%
9 | CCN(CC)CC1CCCCN1CC(=O)N1c2ccccc2C(=O)Nc2cccnc21 (stereo not given) | 146 ± 36%
10 | CC1(C)C[C@@H]1C(=O)N/C(=C\CCCCSC[C@H](N)C(=O)O)C(=O)O [Cilastatin sodium] | 117 ± 14%
11 | COc1ccc(CCCOC(Cn2ccnc2)c2ccc(OC)cc2)cc1 (stereo not given) | 95.6 ± 24%
12 | COCCNC(=O)COc1ccc(OCCNC[C@H](O)COc2ccccc2)cc1 [ZD 7114 hydrochloride] | 123 ± 7%
13 | CC1(C(=O)O)NCCc2cc(O)c(O)cc21 (stereo not given) [Salsolinol-1-carboxylic acid] | 104 ± 22%
14 | O=C1c2ccccc2C(Cc2ccncc2)(Cc2ccncc2)c2ccccc21 [XE 991 dihydrochloride] | 34.3 ± 6.2%
15 | CC(C)NCC(O)c1ccc2ccccc2c1 (stereo not given) [Pronethalol hydrochloride] | 117 ± 28%
